Assay outcomes as filed in PubChem.
Hits are enriched below; roughly 0.51% of the tested compounds scored in any of these assays.
FMDV antiviral: FMDV antiviral activity by firefly signal. FMDV antiviral cell assay, firefly luciferase signal. Potency, µM (top dose mostly 57.5 µM), without a hit: at the top dose activity change, negative = inhibition, actives largely listed as inhibitors. 120,000 tested, 0.23% active. AID 1745856; note: nearly all actives have a fitted effect of over 60% in size
FMDV RLuc: shows antiviral activity in FMDV Renilla assay; FMDV replicon cells, Renilla luciferase signal; AID 1745857; 120,000 tested, 0.32% active; Potency, µM (highest dose often 57.5 µM), for the others: at the top dose activity change, negative = inhibition, hits mostly inhibitors; note: nearly all actives have a fitted effect of over 55% in size
An asterisk follows results filed as active; ? = inconclusive; [ ] = another dose, or the depositor's remark. Calls come from the whole dose curve. % is set by controls: 0 for no effect and ±100 for the full control effect; potency is the fitted concentration of half-maximal effect.

SMILES | FMDV antiviral | FMDV RLuc
CCn1c(N2CCN(Cc3ccc(F)cc3)CC2)nc2c1c(=O)[nH]c(=O)n2C | 7.9% | 1.8%
CCN(CC(=O)NC(C)(C)C)C(=O)c1cc(C(C)C)nc2ccccc12 | 7.1% | 3.9%
O=C(CCCc1nc2ccccc2s1)NCCc1cccc(F)c1 | 14.0% | 0.0%
Cc1ccc(-c2cc(C(=O)N3CCN(C(=O)C4CC4)CC3)c3ccccc3n2)o1 | 35.5% | -8.0%
Cc1cc2ccccc2n1-c1ccc(C(=O)N2CCC(C(=O)NCc3ccccc3Cl)CC2)s1 | 24.0% | 4.1%
O=C1CN=C(c2ccccc2Cl)c2cc(Cl)ccc2N1Cc1cccc(Cl)c1 | 25.1µM* | 31.6µM*
CCS(=O)(=O)N1CCc2cc(C(=O)Nc3ccc(C)c(Cl)c3)ccc21 | 95.9% | 22.2%
O=Cc1ccc(OCC2CC2)c2ccccc12 | ? | 5.62µM*
CC(C)NC(=O)/C(C#N)=C\c1ccc(O)cc1 | 79.3% | 7.8%
CCOc1ccc2nc(NC(=O)CS(=O)(=O)c3ccc(Cl)cc3)sc2c1 | 8.91µM* | ?
CCOc1ccc(-c2nc(CSCC(=O)N3CCN(c4ccc(F)cc4)CC3)c(C)o2)cc1 | -0.6% | -4.7%
CCOC(=O)c1ccc(NS(=O)(=O)c2cc(Br)cc3c2N(C(C)=O)C(C)C3)cc1 (stereo not given) | 20µM* | 120.5%
Cc1ccc(CNc2c(C)c(C)nc3nncn23)cc1 | 2.24µM* | 2µM*
N#Cc1cccc(COC(=O)c2ccccn2)c1 | 0.6% | 0.3%
CC1=C2C(=O)CC(c3cccc(Cl)c3)CC2=Nc2ccccc2N1 (stereo not given) | ? | 17.8µM*
O=C(Nc1ccc2c3c(cccc13)CC2)C1CC1(Cl)Cl (stereo not given) | 0.8% | -14.8%
CCS(=O)(=O)N1CCc2ccc(NC(=O)Nc3ccc(C)c(C)c3)cc21 | ? | 4.47µM*
CCOC(=O)c1cccc(Nc2nc3ccccc3nc2NS(=O)(=O)c2ccccc2)c1 | 2.9% | -2.0%
Clc1ccc(Cl)c(-c2ccc(CNCC3CCNCC3)o2)c1 | 31.6µM* | 28.2µM*
Cc1ccc(OCC(=O)NCc2nncn2C)c(C)c1 | 25.8% | -0.9%
COc1ccc(C(=O)Nc2nc3c(s2)CCCC3)cc1Cl | 47.2% | ?
CC(C)Sc1nc2c(c(=O)n(C)c(=O)n2C)n1Cc1ccccc1Cl | 3.4% | -7.6%
O=C(Nc1cc(F)ccc1F)c1cc(-c2ccco2)nc2ccccc12 | -10.6% | -14.1%
Cc1ccnc(NS(=O)(=O)c2ccc(NC(=O)c3nc(SC(C)C)ncc3Cl)cc2)n1 | -5.4% | -13.3%
O=C(c1cc2c(Cl)nc3ccccc3c2s1)N1CCCCC1 | 63.6% | 4.8%
SMILES | FMDV antiviral | FMDV RLuc
Cc1ccc(-c2csc(/C=C/c3cccc(O)c3)n2)cc1 | 294.1% | 4.1%
O/N=C/c1ccccc1Br | 10.4% | -4.9%
CC(C)NC(=O)/C(C#N)=C\c1cccc(/C=C(/C#N)C(=O)NC(C)C)c1 | 28.2µM* | -33.9%
COc1cccc(/C=C/C(=O)c2ccccc2C)c1OC | 0.0% | ?
CC(=O)c1c(C)[nH]c(C(=O)C(C)Sc2ccccc2Br)c1C (stereo not given) | 25.1µM* | 0.0%
CCc1ccc(-c2nc(SCC(=O)N3CCCC3c3ccc4c(c3)OCCCO4)n[nH]2)cc1 (stereo not given) | ? | 28.2µM*
COC(=O)c1ccccc1NC(=O)CN1C(=O)CN=C(c2ccccc2Cl)c2cc(Cl)ccc21 | -28.6% | -9.7%
Cc1ccc(N)c(OCC(F)F)c1 | -2.8% | -10.8%[1.06 µM]
CN(C)CCCNC(=O)c1cc(-c2ccc(-c3ccccc3)cc2)nc2ccccc12 | 99.3% | 8.91µM*
COC(=O)C1(NC(=O)COc2cc(Cl)ccc2Cl)CCCCCC1 | ? | 5.01µM*
CC(C)NC(=O)c1cccc2c1CCCN2Cc1nc(-c2cccc(Cl)c2)no1 | ? | 25.1µM*
CCC(C)NC(=O)[C@@H](NC(=O)N1CCn2c1nc1ccccc12)C(C)C (stereo not given in full) | -4.0% | -6.4%
Fc1ccccc1-c1nc(-c2cccc(Br)c2)no1 | 0.0% | 9.1%
O=C(CSc1nc2ccccc2c(=O)n1CCCN1CCOCC1)c1ccc2ccccc2c1 | -6.8% | -5.0%
CCCCCCc1ccc(C(=O)Oc2ccc(Cl)cc2)cc1 | -6.5% | -7.1%
Cc1nccc(CNC(=O)c2ccc3ncsc3c2)n1 | 1.7% | 1.6%
CNC(=O)c1ccccc1OCc1coc(-c2ccccc2)n1 | ? | 10µM*
CC(=O)OC1CC(OC2C(O)CC(OC3C(O)CC(OC4CC(O)C5(C)C(CC[C@@H]6[C@@H]5CCC5(C)C(C7=CC(=O)OC7)CCC65O)C4)OC3C)OC2C)OC(C)C1O (stereo not given in full) | 0.562µM* | 0.891µM*
N#C/C(=C\c1cccc(OC(=O)c2ccccc2Cl)c1)C(=O)Nc1cccc(C(F)(F)F)c1 | 128.3% | 1.1%
CC(NC(=O)c1ccccc1NC(=O)c1nn(C)c(=O)c2ccccc12)c1ccccc1 (stereo not given) | 3.55µM* | 4.47µM*
O=C(O)c1ccc(/C=C/c2nc3cc(Cl)ccc3o2)cc1 | 66.9% | 4.3%
CCOCc1ccc(CNC(=O)c2nccnc2N)cc1 | ? | 25.1µM*
Cc1cc(N(C)C)nc(Nc2ccc(NC(=O)Nc3ccc(F)cc3)cc2)n1 | 23.5% | -7.3%
CCOc1ccccc1NC(=O)CN(C)S(=O)(=O)c1ccc2nc(C)sc2c1 | ? | 31.6µM*
O=C(/C=C/N1CCC(CCCC2CCN(/C=C/C(=O)C(F)(F)F)CC2)CC1)C(F)(F)F | ? | 10µM*
SMILES | FMDV antiviral | FMDV RLuc
C/C(=N\N=C(N)N)C1CCCCCCCCCCC1 | 130.3% | 3.1%
CCc1ccc(-c2noc(CN3CCCc4c(C(=O)NC(C)C)cccc43)n2)cc1 | 20.7% | 7.1%
CC(=O)Nc1ccc(S(=O)(=O)N2CCC(Oc3ccc(-n4cnnn4)cc3)CC2)cc1 | -3.2% | 13.4%
O=C(O)c1cccc(NC(=S)N/N=C/c2ccc([N+](=O)[O-])cc2)c1 | 2µM* | 7.0%
CCCOc1ccc2ccccc2c1CN(C)C(=O)Cc1n[nH]c(=O)c2ccccc12 | 25.1µM* | ?
Cc1ccc(S(C)(=O)=O)cc1NCc1c(F)cccc1Cl | 18.0% | 0.0%
N#Cc1ccc(C(=O)NCCc2cccnc2)cc1 | 106.8% | -1.1%
COc1ccc(COCC(O)Cn2nc(-c3ccc(C)cc3)c3ccccc3c2=O)cc1 (stereo not given) | -24.1% | -16.2%
Clc1cccc(Nc2nc3nonc3nc2N2CCCCC2)c1 | ? | 6.31µM*
COC(=O)c1nc2n(n1)C(c1cccc(Br)c1)C(C(=O)Nc1ccccc1OC)=C(C)N2 (stereo not given) | 10.0% | 18.4%
COc1ccc(C(=O)N2CCC(c3nc4ccccc4s3)CC2)cc1Cl | 28.2µM* | ?
COc1ccc(F)c(CNCCc2c(C)[nH]c3ccc(OC)cc23)c1 | -13.7% | 8.1%
Cc1c(C(=O)OC2CCCCCC2)[nH]c2c1C(=O)CC(c1ccccc1)C2 (stereo not given) | -12.3% | -9.5%
CC(C)(C)CC(=O)C(C#N)C(=O)Nc1ccccc1Cl (stereo not given) | 0.0% | 0.0%
